# Measurements from PubChem BioAssay AID1529 (NMMLSC, 2009).
# Several values for one entry are separate records, joined by “and”; a condition that tells them apart may be missing. Identical values can stand only once. In all, about 290,000 compounds went through this assay and about 4,200 (1.4%) were called active.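 Rule for the calls: active = binding response more than 3 SD above or below the average of its plate-row segment, actives on both sides; inconclusive = wells at one plate position flagged as instrument error; inactive = the rest.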 Many of the other results were omitted from the sample, so actives are more common in it than they were. Where a structure was tested more than once in an assay, its records may differ in their call.
# Molecular target: Mitogen-activated protein kinase kinase kinase 3 (Homo sapiens) (UniProt Q99759)
# Sequence (Q99759 whole entry, looked up): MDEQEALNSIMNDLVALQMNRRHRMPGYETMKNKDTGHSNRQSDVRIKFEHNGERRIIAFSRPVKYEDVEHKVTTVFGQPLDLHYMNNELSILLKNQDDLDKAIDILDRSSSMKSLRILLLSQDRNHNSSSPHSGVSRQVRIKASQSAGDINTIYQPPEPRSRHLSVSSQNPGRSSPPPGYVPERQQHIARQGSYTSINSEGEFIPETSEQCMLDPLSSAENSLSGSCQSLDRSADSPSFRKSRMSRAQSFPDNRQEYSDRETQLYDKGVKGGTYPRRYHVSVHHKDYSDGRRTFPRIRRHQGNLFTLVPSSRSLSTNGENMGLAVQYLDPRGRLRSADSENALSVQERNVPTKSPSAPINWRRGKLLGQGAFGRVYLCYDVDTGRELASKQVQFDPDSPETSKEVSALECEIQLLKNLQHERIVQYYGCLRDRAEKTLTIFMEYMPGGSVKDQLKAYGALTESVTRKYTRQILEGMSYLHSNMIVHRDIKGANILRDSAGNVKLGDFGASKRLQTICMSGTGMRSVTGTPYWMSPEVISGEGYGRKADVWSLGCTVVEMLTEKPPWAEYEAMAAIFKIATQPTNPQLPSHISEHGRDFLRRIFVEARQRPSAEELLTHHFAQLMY
# Test: compounds raising or lowering MEK5 association with MEKK3 PB1 – biochemical, wildtype MEKK3, multiplex bead flow cytometry, Alexa488-MEK5, primary screen (AID 1529);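 note: Alexa488 bead fluorescence after subtracting the streptavidin-only scavenger bead signal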
# Conditions: bead-based flow cytometry, Alexa488-MEK5 binding to MEKK3; at 10 µM; actives lie on both sides; 0 = blocked by unlabeled MEK5, 100 = vehicle
row,SMILES,binding response (% of control)
1,COC(=O)c1sc(C(F)(F)F)c(-c2ccccc2)c1S(=O)(=O)N(C)C,106% (inactive)
2,CCn1cc(/C=C(\NC(=O)c2ccc(C)cc2)C(=O)NCCN2CCOCC2)c2ccccc21,102% (inactive)
3,O=C(Cc1c(F)cccc1Cl)N1CCN(C(=O)c2ccco2)CC1,103% (inactive)
4,CCCc1ccc(OCCNC(=O)c2ccco2)cc1,101% (inactive)
5,COc1ccc(C(C(=O)NC(C)(C)C)N(Cc2ccc(F)cc2)C(=O)CCC(=O)Nc2cc(C)on2)cc1 (stereo unspecified),100% (inactive)
6,CCOc1cc(C(=O)OCC(=O)Nc2cccc(C)c2)ccc1OCC(=O)N1CCOCC1,137% (active)
7,Cc1ccc2c(c1)N(C(=O)CCC(=O)NCc1cccnc1)CCO2,100% (inactive)
8,O=C(CCCO)N/N=C/c1cc(Br)ccc1O,129% (active)
9,CCOC(=O)c1ccc(Nc2cc3ccccc3c(=O)[nH]2)cc1,100% (inactive)
10,CC1(C)C=Cc2c(ccc3c2OC[C@@H](c2ccc(O)cc2O)C3)O1,108% (inactive)
11,COc1ccc2c(c1)CCNC2Cc1ccc(OC)c(O)c1 (stereo unspecified),98% (inactive)
12,Cc1c(C#N)c2ncn(CC#N)c(=O)c2n1-c1ccccc1,122% (active)
13,Cc1cs/c(=N\N=C\c2ccc(O)cc2)n1Cc1ccco1,100% (inactive)
14,CC1CCCN(CC(=O)Nc2cc(Cl)ccc2Oc2ccccc2)C1 (stereo unspecified),107% (inactive)
15,CCCC/S(C)=N/S(=O)(=O)c1ccc(C)cc1 (stereo unspecified),100% (inactive)
16,COc1ccc(CNC(=O)C2CCN(S(=O)(=O)N3CCOCC3)CC2)cc1,104% (inactive)
17,COC(=O)C1(C)NC(c2ccccc2OC)C2C(=O)N(c3ccccc3)C(=O)C21 (stereo unspecified),104% (inactive)
18,Cc1nn(-c2ccccc2)c(C)c1NC(=O)COc1ccc(Cl)cc1Cl,104% (inactive)
19,O=Cc1ccc(Oc2cccc(C(F)(F)F)c2)nc1,98% (inactive)
20,COC(=O)CCCC1=CC2=CC(=O)C(C)(OC(=O)c3cccs3)C(=O)C2=CN1CC1CC1 (stereo unspecified),93% (inactive)
21,Nc1nc(SCc2cccc(Br)c2)n[nH]1,105% (inactive)
22,COc1ccc(S(=O)(=O)N(C)CC(=O)N2CCCC2)cc1,101% (inactive)
23,Cc1ccc(SCC(=O)Nc2ncc(C)s2)cc1,100% (inactive)
24,O=c1c2ccccc2c(-c2ccccc2)nn1Cc1ccccc1,134% (active)

row,SMILES,binding response (% of control)
1,CC1CN(C(=O)c2cc(COc3c(F)cccc3F)on2)CCN1C (stereo unspecified),100% (inactive)
2,C=CCn1c(P(C)(=O)O)nc2ccccc21,138% (active) and 103% (inactive)
3,CC(=O)N(C)c1ccc(NC(=O)C(F)(F)F)cc1,2% [inhibitor] (active)
4,Cc1nonc1C1CCCN1Cc1nc(-c2ccc(F)cc2F)oc1C (stereo unspecified),85% (inactive)
5,C=CCn1c(-c2ccc3[nH]c(C)c(C)c3c2)n[nH]c1=S,105% (inactive)
6,CCOC(=O)N1CCN(C(=O)c2cn(C)c3ccc(S(=O)(=O)N(CC)CC)cc3c2=O)CC1,98% (inactive)
7,CC(=O)Nc1ccc(NC(=O)COc2ccccc2C(=O)Nc2cccc(Cl)c2Cl)cc1,184% (active)
8,COc1ccccc1C(=O)N/C(=C/c1ccco1)C(=O)Nc1ccc(C(=O)O)cc1,102% (inactive)
9,COc1ccc(/C=N/N=C2/C(=O)Nc3ccccc32)cc1O,100% (inactive)
10,COc1cc2c(cc1OC)CN(C(=O)c1cc(S(=O)(=O)N3CCCCC3)ccc1Cl)CC2,101% (inactive)
11,O=C(Cn1cc(/C=N/NC(=O)c2cccc(C(F)(F)F)c2)c2ccccc21)Nc1ccc(F)cc1,103% (inactive)
12,CCOC(=O)c1sc2nc(C)nc(Nc3ccc(OC)c(OC)c3)c2c1C,101% (inactive)
13,O=C1N[C@H](Cc2ccccc2)C(=O)N[C@H]1Cc1cn(S(=O)(=O)c2ccccc2)c2ccccc12,106% (inactive)
14,CN(C)c1ccc(NC(=O)CN2C3CCCC2CC(NC(=O)c2ccccc2)C3)cc1 (stereo unspecified),104% (inactive)
15,CCOC(=O)N1CCN(C(=O)CNC(=O)Cc2ccc(Cl)cc2)CC1,99% (inactive)
16,CN(C)C(=O)CCC(=O)N1CCCCC1C(=O)Nc1ccc(Oc2ccccc2F)cc1 (stereo unspecified),105% (inactive)
17,O=C(Nc1cccc(F)c1)NC1CCCc2ccccc21 (stereo unspecified),99% (inactive)
18,COC(=O)c1ccc(NC(=O)CSc2nnc(CNc3ccc(OC)cc3)n2C)cc1,106% (inactive)
19,CCOC(=O)c1ccc(NC(=S)Nc2cc(C)cc(C)n2)cc1,77% (inactive)
20,CC(NCC(=O)Nc1cc(Cl)cc(Cl)c1)c1ccccc1 (stereo unspecified),100% (inactive)
21,CCC(CC)COC(=O)C1=C(C)NC(=O)NC1c1ccc([N+](=O)[O-])cc1 (stereo unspecified),105% (inactive)
22,COc1cc(CC(=O)N/N=C/c2ccccc2)c([N+](=O)[O-])cc1OC,134% (active)
23,CC(=O)Nc1cccc(Oc2cc(C#N)c(C#N)cc2N2CCOCC2)c1,97% (inactive)
24,O=C(NCc1cccc(Cl)c1)C1CCN(c2nnc(N3CCCC3=O)s2)CC1,96% (inactive)

row,SMILES,binding response (% of control)
1,CCC(=O)N1CCN(c2ccccc2NC(=O)COc2cccc(C)c2C)CC1,102% (inactive)
2,Cc1ccccc1CCN(CC(=O)NC1CCCCC1)C(=O)c1csnn1,142% (active)
3,CCCCCC(O)(CCN1CCCCC1)c1ccccc1 (stereo unspecified),104% (inactive)
4,Cc1ccc(NC(=O)CN2CCC(C(N)=O)CC2)cc1[N+](=O)[O-],98% (inactive)
5,CCC(C)NC(=O)C1c2ccccc2Oc2ccccc21 (stereo unspecified),71% (inactive)
6,O=C(NCc1ccccn1)C1CCN(S(=O)(=O)c2ccc(Br)cc2)CC1,103% (inactive)
7,CCn1c(NC(=O)c2ccccc2)c(-c2cccs2)c(=O)c2ccccc21,82% [inhibitor] (active)
8,COc1ccc(/C=C/C(=O)OCC(=O)Nc2cccc(Oc3ccccc3)c2)c(OC)c1,106% (inactive)
9,COc1ccc(OC)c(/C(C)=N\NC(=O)c2cc3cc(Cl)ccc3n2C)c1,103% (inactive)
10,COC(=O)CCc1sc(Nc2ccc(Br)cc2)nc1-c1ccc(OC)cc1,136% (active)
11,O=C(Nc1ccc(S(=O)(=O)Nc2ccccn2)cc1)c1ccccc1,97% (inactive)
12,CCN(CC)CCOCCOc1ccc(Cl)c2ccccc12,3% [inhibitor] (active)
13,Cc1ccc(CN(C)Cc2cc(=O)oc3cc(C)c(Cl)cc23)cc1,109% (inactive)
14,C[N+](C)(C)CCNC(=O)c1c(O)c2c([nH]c1=O)CCCC2,78% [inhibitor] (active)
15,CCc1ccc(NC(=O)Cn2nnc(C(=O)NCc3ccc(OC)cc3)c2N)cc1,101% (inactive)
16,CCn1c(NCCc2ccc(OC)c(OC)c2)nc2c1c(=O)n(C)c(=O)n2C,103% (inactive)
17,COc1ccc(Cl)cc1NC(=O)CNc1ccccc1F,104% (inactive)
18,Cc1ccc(C(=O)NC(=S)Nc2ccc3[nH]c(=O)[nH]c3c2)cc1C,145% (active)
19,Cc1cccc(NC(=O)CCN2CC(C)CC(C)C2)c1 (stereo unspecified),107% (inactive)
20,CC1=NN(C(=O)CCCc2ccccc2)C(O)(C(F)(F)F)C1 (stereo unspecified),108% (inactive)
21,COc1ccc(C(CNC(=O)COc2ccccc2OC)N2CCCCC2)cc1 (stereo unspecified),100% (inactive)
22,COc1ccc(N2CCN(Cc3nnc(-c4ccccc4)o3)CC2)cc1,139% (active)
23,Cc1occc(=O)c1OCc1c(Cl)cccc1Cl,102% (inactive)
24,CC(=O)N(C)c1ccc(NC(=O)Nc2cccc3ccccc23)cc1,103% (inactive)

row,SMILES,binding response (% of control)
1,CC(=O)N(c1ccc2oc(=O)sc2c1)S(=O)(=O)c1ccc(C)cc1,103% (inactive)
2,CCOc1ccccc1NC(=S)N1CCN(c2cccc(C)c2C)CC1,102% (inactive)
3,COc1cccc(C(=O)OCc2cc(=O)oc3c(C)c(C)ccc23)c1OC,103% (inactive)
4,CCCCCc1c(C)nc(N2CCN(Cc3ccc4c(c3)OCO4)CC2)[nH]c1=O,98% (inactive)
5,NS(=O)(=O)c1ccc(-c2ccc(/C=C3\SC(=O)NC3=O)o2)cc1,100% (inactive)
6,O=C(Cc1cccs1)Nc1cccc(-c2nc3ccccc3[nH]2)c1,107% (inactive)
7,C=CCC1(C(=O)N(C)Cc2ccccc2)CCN(C(=O)OC(C)(C)C)CC1,97% (inactive)
8,COc1ccc2[nH]c(=O)c(CN(Cc3cccnc3)S(=O)(=O)c3ccccc3F)cc2c1,100% (inactive)
9,Cc1onc(-c2ccccc2)c1C(=O)NNC(=S)NC(=O)c1ccc(F)cc1,98% (inactive)
10,Cc1ccc(N2CCN(C3=NC(=O)/C(=C\c4cccs4)S3)CC2)cc1,98% (inactive)
11,O=C(Nc1ccc(C(=O)O)cc1)/C(=C/c1ccc([N+](=O)[O-])cc1)NC(=O)c1ccccc1,97% (inactive)
12,CC(C)(C)NC(=O)c1cc(NC(=O)c2ccco2)cc(NC(=O)c2ccco2)c1,101% (inactive)
13,COc1ccc2nc(C)cc(Nc3cccc(C(=O)O)c3)c2c1,106% (inactive)
14,COc1ccccc1CN1CC(C(=O)NCCc2cn[nH]c2)CCC1=O (stereo unspecified),104% (inactive)
15,Cc1ccc(O)c(/C=N/NC(=O)COc2ccc3c(C)cc(=O)oc3c2)c1,99% (inactive)
16,CS(=O)(=O)Nc1ccc(C2=NN(S(C)(=O)=O)C(c3cccs3)C2)cc1 (stereo unspecified),10% [inhibitor] (active)
17,O=C(Cc1ccccc1)NNS(=O)(=O)c1ccc([N+](=O)[O-])cc1,95% (inactive)
18,O=C(NC1CCCC1)C(c1ccco1)N(C(=O)c1csnn1)c1ccccc1 (stereo unspecified),100% (inactive)
19,C#CC(C)(C)NC(=O)c1cnc(-c2ccccc2)nc1-c1ccccc1,105% (inactive)
20,C/C=C/c1ccc(OCCCCN2CCC(C)CC2)c(OC)c1,69% [inhibitor] (active)
21,CCOc1cc(NC(=S)NCc2ccco2)c(OCC)cc1NC(=O)c1ccco1,105% (inactive)
22,O=C(O)CC(Cc1ccccc1)C(=O)Nc1ccc([N+](=O)[O-])cc1 (stereo unspecified),128% (active)
23,COCC(C)NC(=O)COc1nncc2ccccc12 (stereo unspecified),39% [inhibitor] (active)
24,c1ccc(CCc2nc(-c3ccncc3)no2)cc1,105% (inactive)
